Laboratory results published in PubChem BioAssay (NCI).
About 83,000 compounds went through this panel and 20% of them were active in at least one assay; those are over-represented in the sample as a whole.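 Assay: single dose, 48 h. Readout: percent growth (0 = no net growth; negative = cell death). Active: <10.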 Unmarked numbers belong to inactive results. Active and inactive are the calls of the source.

tested on: ACHN renal; test: NCI-60 one-dose screen, 48 h (100 = growth as untreated, 0 = no growth, -100 = all killed); details: 10 µM unless noted

Compared with `C=C(C)[C@@H]1CC[C@]2(C(=O)N3CCCNCC3)CC[C@]3(C)[C@H](CC[C@@H]4[C@@]5(C)CCC(=O)C(C)(C)[C@@H]5CC[C@]43C)[C@@H]12`, `CCCCC(=O)OC1CCCCC1C` (centres undefined) is lower in growth: 105% for the first, 94.4% for the second.

First: Cn1c(=O)c2c(ncn2CCC(=O)Nc2ccc(F)cc2)n(C)c1=O
Second: Fc1ccc(NCc2nnc(-c3ccc(Cl)cc3)o2)cc1
The growth of the first is higher: 110% for the first, 78.7% for the second.

Compared with `COc1ccc(-c2cc(-c3c(C)oc4cc5occc5c(OC)c4c3=O)nc(N)c2C#N)cc1OC`, `COc1ccccc1-n1cnc(N)c1C(=O)c1cc(OC)c(OC)c(OC)c1` is lower in growth: 65.6% for the first, 58.6% for the second.

Compared with `COc1cc(NC(C)CN(CC(C)C)C(C)C)c2ncccc2c1` (centres undefined), `COc1ccc2c(c1)c(-c1nc(-c3cn(C)c4ncccc34)cs1)cn2CCN` is lower in growth: 99.3% for the first, 69.4% for the second.

Going from `COc1ccc(/C=C/C(=O)NCC(C)O)cc1` (centres undefined) to `Cc1ccc(Cc2cnc(NC(=O)/C=C/c3cccc(C)c3)s2)cc1`, the growth falls from 102% to 12.1%.

Compared with `Cc1cc(N(CCCNc2ccnc3cc(Cl)ccc23)Cc2ccco2)nc(Cl)n1`, `Cc1cc(N2CCCCC2)nc(N(CCNc2ccnc3cc(Cl)ccc23)Cc2ccco2)n1` is lower in growth: 64.8% for the first, 27.8% for the second.

First: Cc1c(C)c2c(c(C)c1NC(=O)CCCCCCC(=O)O)CCC(C)(CCCC(C)CCCC(C)CCCC(C)C)O2 (centres undefined)
Second: CC(=O)OCCCCCCn1c2ccccc2c2c3c(c4c5ccccc5n(C)c4c21)C(=O)N(O)C3=O
The growth of the first is higher: 101% for the first, 74.9% for the second.

First: CN(C)c1ccc(N=C2C=CC(=O)C=C2)cc1
Second: Cc1cc(Cl)c2c(N(C)C)cccc2n1
The growth of the first is lower: 69.3% for the first, 112% for the second.

Compared with `COc1ccc(OCC(CO)N2CCN(c3ccccc3)CC2)cc1` (centres undefined), `O=C(O)/C(=C/c1ccc(O)cc1)c1ccccc1` is lower in growth: 104% for the first, 101% for the second.

Going from `COc1ccc(CCN2C(=O)C(C)(C)SC2=S)cc1OC` to `O=C1/C(=C\c2ccco2)SC(=S)N1CCc1ccc(O)cc1`, the growth falls from 104% to 96%.

Going from `Cc1nnc2nc(N)[nH]n2c1=O` to `Cc1cc(C=O)c(C)c2c1[nH]c1ccccc12`, the growth falls from 109% to 88.4%.

Compared with `COc1cccc(-c2nn(-c3ccccc3)cc2-c2ccnc(NCCNS(=O)(=O)c3cccc(F)c3)c2)c1`, `COc1ccc(NC(=O)c2ccc3c(c2)nc(-c2cc4ccccc4[nH]c2=O)n3-c2cc(C(C)(C)C)[nH]n2)cc1` is higher in growth: 21.7% for the first, 97.1% for the second.

First: N#CC1=C(N)Oc2c(c(N)nn2-c2ccccc2)C1c1ccc(Cl)cc1Cl (centres undefined)
Second: N#CC1=C(N)Oc2c(sc3c(F)cccc23)C1c1ccc(Cl)cc1 (centres undefined)
The growth of the first is higher: 99% for the first, 42% for the second.

Going from `Oc1cccc2oc(=S)[nH]c12` to `Nc1c2c(nc3ccc(Cl)cc13)CC(c1ccc(O)cc1)CC2=O` (centres undefined), the growth falls from 99.7% to 49.4%.

Going from `COc1cc(/C=C/c2cc(/C=C/c3ccc(O)c(OC)c3)n(-c3ccccc3)c(=O)n2)ccc1O` to `COc1ccc(-n2c(/C=C/c3ccc(O)c(OC)c3)cc(/C=C/c3ccc(O)c(OC)c3)nc2=O)cc1`, the growth falls from 81.1% to 69.5%.

Compared with `NC(=O)NCC1CCCCC1`, `Cc1ccc2oc(=O)cc(-c3sc(N4CCCCC4)nc3-c3ccccc3)c2c1` is lower in growth: 106% for the first, 84.3% for the second.

Going from `O=C1c2ccccc2C(=Cc2ccccc2)c2ccccc21` to `CCCCC/C(=C\c1ccccc1)C1OC(C)C(C)O1` (centres undefined), the growth rises from 28.1% to 101%.

`C/C(=N\NC(=O)C(C)SC(C)C(=O)N/N=C(\C)c1cccnc1)c1cccnc1` (centres undefined) was tested, and the growth was 106%.

For `CCCCC[C@H]1CC=C2C(=O)C(Cl)=C[C@@H]2CC=CCCCC(=O)O[C@@H](CCCCC)CC=C2C(=O)C(Cl)=C[C@@H]2CC=CCCCC(=O)O[C@@H](CCCCC)CC=C2C(=O)C(Cl)=C[C@@H]2CC=CCCCC(=O)O1`, the growth was 69.6% [8 µM].

`N#Cc1cnc2cc(OC[C@@H](O)CO)c(NC(=O)CC3CSSC3)cc2c1Nc1ccc(OCc2cccc(F)c2)c(Cl)c1` was tested, and the growth was 3.6% (active).
In the case of `Cc1nn2c(-c3nc4cc(Cl)c(Cl)cc4[nH]3)c(-c3ccc(F)cc3)nc2s1`, the growth is reported as 9.13% (active).
With `O=C1CCC/C=C\C[C@H]2C=C(Cl)C(=O)/C2=C/C[C@H](CCCCC(F)(F)F)OC(=O)CCC/C=C\C[C@H]2C=C(Cl)C(=O)/C2=C/C[C@H](CCCCC(F)(F)F)O1` the growth was -93.1% [7.5 µM] (active).
